PubChem BioAssay AID1159580 (chemical genetic matrix, 2015)
About 2,000 (36%) of roughly 5,500 compounds were called active. Not shown: some 18% with an inconclusive outcome. No stated cut-off is given here; in the data, active means normalized growth mostly below about 0.91 (no sharp cut-off); inconclusive means no clear call, values can overlap the other calls; inactive means mostly above about 0.92. The list shows a part of the results.

Assay: chemical genetic growth profiling, strain panel (AID 1159580);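 further: tested at 20 µM; growth read once vehicle control cultures reached saturation at 30 °C; 1 = growth at the plate median or of vehicle wells; lower values mean less growth of the strain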
Settings: S. cerevisiae deletion strains, growth OD

Measured: normalized growth

CN(CCC(N)CC(=O)N[C@H]1C=CC(n2ccc(N)nc2=O)O[C@@H]1C(=O)O)C(=N)N (stereo not given in full)
inactive: locus YAL026C, strain drs2, hits give low values 0.953 | locus YAL030W, strain snc1, hits give low values 0.93 | locus YBL061C, strain skt5, hits give low values 0.938 | locus YBR023C, strain chs3, hits give low values 0.944 | locus YBR171W, strain sec66, hits give low values 0.963 | locus YBR231C, strain swc5, hits give low values 0.976 | locus YCL011C, strain gbp2, hits give low values 0.935 | locus YCL016C, strain dcc1, hits give low values 0.947 | locus YCL069W, strain vba3, hits give low values 0.942 | locus YCR088W, strain abp1, hits give low values 0.962 | locus YDL040C, strain nat1, hits give low values 0.983 | locus YDR001C, strain nth1, hits give low values 0.965 | locus YDR137W, strain rgp1, hits give low values 0.852 | locus YDR297W, strain sur2, hits give low values 0.941 | locus YDR334W, strain swr1, hits give low values 0.917 | locus YEL003W, strain gim4, hits give low values 0.919 | locus YEL037C, strain rad23, hits give low values 0.963 | locus YEL061C, strain CIN8 (second series), hits give low values 0.952 | locus YER016W, strain bim1, hits give low values 0.976 | locus YGL167C, strain pmr1, hits give low values 0.998 | locus YGL227W, strain vid30, hits give low values 0.98 | locus YGL253W, strain hxk2, hits give low values 0.942 | locus YHR013C, strain ard1, hits give low values 0.929 | locus YHR030C, strain SLT2, hits give low values 0.9 | locus YHR079C, strain IRE1, hits give low values 0.924 | locus YJL095W, strain BCK1, hits give low values 0.934 | locus YKR026C, strain gcn3, hits give low values 0.965 | locus YKR091W, strain srl3, hits give low values 0.986 | locus YLL001W, strain dnm1, hits give low values 0.923 | locus YLL026W, hits give low values 0.934 | locus YLL041C, strain sdh2, hits give low values 0.946 | locus YLR113W, strain HOG1, hits give low values 0.958 | locus YLR258W, strain gsy2, hits give low values 0.922 | locus YLR262C, strain YPT6 (second series), hits give low values 0.904 | locus YLR320W, strain mms22, hits give low values 0.957 | locus YLR342W, strain FKS1, hits give low values 0.943 | locus YMR129W, hits give low values 0.949 | locus YMR205C, strain PFK2, hits give low values 1 | locus YNL183C, strain NPR1, hits give low values 0.881 | locus YNL322C, strain KRE1 (second series), hits give low values 0.942 | locus YNR049C, strain mso1, hits give low values 0.94 | locus YOR070C, strain gyp1, hits give low values 0.962 | locus YOR083W, strain WHI5, hits give low values 0.923 | locus YOR231W, strain MKK1, hits give low values 0.87 | locus YOR265W, strain rbl2, hits give low values 0.966 | locus YOR270C, strain vph1, hits give low values 0.781 | locus YOR290C, strain snf2, hits give low values 0.875 | locus YPL256C, strain CLN2, hits give low values 0.901
active: locus YAL021C, strain ccr4, hits give low values 0.406 | locus YBR009C, strain hhf1, hits give low values 0.895 | locus YBR279W, strain paf1, hits give low values 0.916 | locus YCL061C, strain MRC1, hits give low values 0.899 | locus YDL005C, strain med2, hits give low values 0.111 | locus YDR069C, strain doa4, hits give low values 0.494 | locus YDR159W, strain sac3, hits give low values 0.659 | locus YDR195W, strain ref2 0.603 | locus YDR335W, strain msn5, hits give low values 0.626 | locus YDR392W, strain spt3, hits give low values 0.262 | locus YER015W, strain faa2, hits give low values 0.917 | locus YER111C, strain swi4, hits give low values 0.793 | locus YER155C, strain BEM2 (second series), hits give low values 0.826 | locus YFR010W, strain ubp6, hits give low values 0.725 | locus YGL173C, strain kem1, hits give low values 0.124 | locus YGL240W, strain doc1, hits give low values 0.31 | locus YHR027C, strain rpn1, hits give low values 0.814 | locus YHR142W, strain chs7, hits give low values 0.846 | locus YJL092W, strain hpr5, hits give low values 0.913 | locus YJL095W, strain BCK1 (second series), hits give low values 0.891 | locus YJL115W, strain asf1, hits give low values 0.725 | locus YJL129C, strain trk1, hits give low values 0.637 | locus YJL154C, strain vps35, hits give low values 0.898 | locus YJL164C, strain tpk1, hits give low values 0.888 | locus YJL166W, strain qcr8, hits give low values 0.891 | locus YJL187C, strain SWE1, hits give low values 0.872 | locus YJR066W, strain TOR1, hits give low values 0.814 | locus YKL160W, strain elf1, hits give low values 0.887 | locus YLR027C, strain aat2, hits give low values 0.872 | locus YLR221C, strain rsa3, hits give low values 0.871 | locus YLR357W, strain rsc2, hits give low values 0.31 | locus YLR370C, strain arc18, hits give low values 0.478 | locus YLR384C, strain iki3, hits give low values 0.692 | locus YML120C, strain ndi1, hits give low values 0.888 | locus YMR058W, strain fet3, hits give low values 0.885 | locus YMR125W, strain sto1, hits give low values 0.686 | locus YMR231W, strain pep5, hits give low values 0.734 | locus YNL071W, strain lat1, hits give low values 0.89 | locus YNL209W, strain ssb2, hits give low values 0.796 | locus YNL248C, strain rpa49, hits give low values 0.73 | locus YOR001W, strain rrp6, hits give low values 0.793 | locus YOR080W, strain dia2, hits give low values 0.776 | locus YOR106W, strain vam3, hits give low values 0.699 | locus YPL051W, strain arl3, hits give low values 0.869 | locus YPL078C, strain atp4, hits give low values 0.826 | locus YPL106C, strain sse1, hits give low values 0.356 | locus YPL240C, strain hsp82, hits give low values 0.924
